Laboratory results: the supplement of paper PMC7156485
“And” between values parts separate entries of the source, which are not always exact repeats. Equal values may be shown once. ± gives the standard deviation of the averaged measurements.

Columns and labels:
Settings in all cases: concentration: 10 µM; 24 h
HCC1569 [1] = test: cell number relative to DMSO (% of DMSO); higher = more cells (less growth inhibition / toxicity)
Method in brief: (§1)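 Cell number or H1.0 nuclear intensity appears as percent of the plate control, based on the median of replicates. Measurements came from HCC1569 and TDF cells exposed in triplicate to compounds at 10 µM for 24 h at 37 °C, then imaged in six fields per well at ×10. Positional effects were smoothed out of HCC1569 values.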

TDF [2] = test: as above
Method in brief: as §1

TDF [3] = test: H1.0 immunofluorescence intensity relative to DMSO (% of DMSO); higher = stronger H1.0 induction, active = 120 or more
Method in brief: as §1

HCC1569 [4] = test: H1.0 immunofluorescence intensity relative to DMSO (% of DMSO); higher = stronger H1.0 induction, active = 140 or more
Method in brief: as §1
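Wherever H1.0 immunofluorescence intensity relative to DMSO is given: TDF is a line of transformed human dermal fibroblasts of mesenchymal origin.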
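Wherever cell number relative to DMSO is given: TDF denotes transformed human dermal fibroblasts of mesenchymal origin.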

SMILES	cell number (HCC1569 [1])	cell number (TDF [2])	H1.0 immunofluorescence intensity (TDF [3])	H1.0 immunofluorescence intensity (HCC1569 [4])
COc1ccc2c(c1)c(CC(=O)O)c(C)n2C(=O)c1ccccc1 [1-benzoyl-5-methoxy-2-methylindole-3-acetic acid]	101	104	96.8 (inactive)	93.1 (inactive)
Cc1cc(C(C)(C)C)c(O)c(C)c1CC1=NCCN1.Cl [Oxymetazoline.HCl]	102	97.8	98.5 (inactive)	98.2 (inactive)
CC(=O)OCC(=O)NCCCOc1cccc(CN2CCCCC2)c1.Cl [Roxatidine acetate.HCl]	107	95.7	103 (inactive)	99 (inactive)
C=C1C(=CC=C2CCCC3(C)C2CCC3C(C)CCCC(C)(C)O)CC(O)CC1O (stereo not given) [1,25-Dihydroxyvitamin D3]	104	106	95.2 (inactive)	98.6 (inactive)
COc1ccc(-c2cc(=S)ss2)cc1 [Anethole-trithione]	102	92.7	96.7 (inactive)	103 (inactive)
O=C1N=c2ccccc2=C1c1[nH]c2ccccc2c1NOCCC(O)CO (stereo not given) [Indirubin Derivative E804]	60.8	62.7	102 (inactive)	167 (active)
COc1ccc(-c2cc3c(C)nc(N)nc3n(C3CCC(OCCO)CC3)c2=O)cn1 (stereo not given)	35	51	97.8 (inactive)	191 (active)
O=C(Nc1ccccc1C(=O)Nc1ccc(CCO)cc1)c1ccc([N+](=O)[O-])cc1 [N-(4-(2-hydroxyethyl)phenyl)-2-(4-nitrobenzamido)benzamide]	82.4	90.9	101 (inactive)	144 (active)
CN1CCCC1c1cccnc1 (single isomer, unassigned; (-)) [(-)-Nicotine]	99.2	114	94.2 (inactive)	80 (inactive)
CC(CCc1ccccc1)NCC(O)c1ccc(O)c(C(N)=O)c1.Cl (stereo not given) [Labetalol hydrochloride]	101	106	83.5 (inactive)	99.3 (inactive)
COc1ccc(-c2cc(=O)c3c(O)cc(OC4OC(COC5OC(C)C(O)C(O)C5O)C(O)C(O)C4O)cc3o2)cc1O (stereo not given) [Diosmin]	104	107	91.8 (inactive)	92 (inactive)
Oc1cc(O)cc(/C=C/c2ccc(Br)cc2)c1 [5-[(E)-2-(4-bromophenyl)ethenyl]-1,3-benzenediol]	93.1	98.8	95.4 (inactive)	127 (inactive)
C[N+]1(C)CCCC1C(=O)[O-].Cl (stereo not given)	96.1	115	95.9 (inactive)	109 (inactive)
CCCCCC=CCC(O)C=CC=CC=CC(O)CCCC(=O)O [5(S),12(R)-DIHETE all trans]	99.8	97	99.7 (inactive)	101 (inactive)
CCCNC(C)C(=O)Nc1ccccc1C.Cl (stereo not given) [Prilocaine hydrochloride]	103	107	86.9 (inactive)	96.2 (inactive)
CCCCCOC(=O)Nc1nc(=O)n(C2OC(C)C(O)C2O)cc1F (stereo not given) [Capecitabine]	102	98.9	101 (inactive)	95.7 (inactive)
CNCCC(Oc1ccccc1OC)c1ccccc1.Cl (stereo not given) [Nisoxetine hydrochloride]	98.6	111	99.4 (inactive)	101 (inactive)
CC1(C)CCCC(C)(C2CCC3(C)C2C(O)CC2C4(C)CCC(O)C(C)(C)C4C(O)CC23C)O1 (stereo not given) [Panaxatriol]	100	93.4	94.8 (inactive)	99.6 (inactive)
Cc1ccc(-c2n[nH]c3c2C(c2cccc(O)c2)N(c2ccc(C(=O)O)cc2)C3=O)cc1 (stereo not given)	103	92.6	95 (inactive)	116 (inactive)
Cc1ccccc1C=CC1=NCCN1.O=C(O)C(=O)O [Metrazoline oxalate]	96.3	81	102 (inactive)	124 (inactive)
Br.CCSC(=N)N [S-Ethylisothiourea hydrobromide]	102	109	97.1 (inactive)	88 (inactive)
CNCCC(Oc1ccc(C(F)(F)F)cc1)c1ccccc1.Cl (stereo not given) [Fluoxetine hydrochloride]	93.1	85.7	108 (inactive)	122 (inactive)
CCCCCC=CCC(O)C=CC=CCC=CCCCC(=O)O (stereo not given)	105 and 98	95.5 and 90.4	92.5 (inactive) and 96.7 (inactive)	98.4 (inactive) and 99.8 (inactive)
Cc1cc2nc3c(=O)[nH]c(=O)nc-3n(C)c2cc1C=O	99.8	97.8	91 (inactive)	115 (inactive)
NC(CC(=O)[O-])C(=O)O.NC(CC(=O)[O-])C(=O)O.[Mg+2] [magnesium bis[(3S)-3-amino-3-carboxypropanoate]]	101	102	94.5 (inactive)	109 (inactive)

SMILES	cell number (HCC1569 [1])	cell number (TDF [2])	H1.0 immunofluorescence intensity (TDF [3])	H1.0 immunofluorescence intensity (HCC1569 [4])
CC1CS(=O)(=O)CCN1/N=C/c1ccc([N+](=O)[O-])o1 (stereo not given)	96.4	102	98.5 (inactive)	95.5 (inactive)
COc1ccccc1CNCCCCCCNCCCCCCCCNCCCCCCNCc1ccccc1OC.Cl.Cl.Cl.Cl [Methoctramine tetrahydrochloride]	104	87.6	103 (inactive)	98 (inactive)
CN1CCC(=C2c3ccccc3C=Cc3ccccc32)CC1.Cl [Cyproheptadine hydrochloride]	98	97.3	111 (inactive)	120 (inactive)
CC(C)N(CCC(=O)c1ccc2ccccc2c1)Cc1ccccc1.Cl	96.2	92.5	102 (inactive)	119 (inactive)
COC(=O)Nc1nc2ccc(C(=O)c3ccc(F)cc3)cc2[nH]1 [Flubendazole]	65.9	9.66	151 (active)	168 (active)
N#Cc1ccc(C(c2ccc(C#N)cc2)n2cncn2)cc1 [Letrozole]	100	103	96.8 (inactive)	102 (inactive)
CCCOc1ccc(C=C2SC(=O)NC2=O)cc1 [PIM1/2 Kinase Inhibitor VI]	106	110	103 (inactive)	98.1 (inactive)
CC(=O)Nc1ccc(CC(=O)O)cc1 [Actarit]	100	103	97.2 (inactive)	96.5 (inactive)
Cc1c[nH]c(C=C2C(=O)Nc3ccccc32)c1CCC(=O)O	101	102	95.4 (inactive)	103 (inactive)
COc1cc2c(cc1CC=C(C)C)C(=O)CC(c1ccc(O)cc1)O2 (stereo not given) [Bavachinin A]	103	104	99.5 (inactive)	96.7 (inactive)
CCOc1nc2cccc(C(=O)O)c2n1Cc1ccc(-c2ccccc2-c2nc(=O)o[nH]2)cc1	79.7	101	103 (inactive)	137 (inactive)
COc1ccccc1N1CCN(CC(O)COc2cccc3ccccc23)CC1.Cl.Cl (stereo not given) [Naftopidil.2HCl]	97.4	98.3	88.6 (inactive)	103 (inactive)
CC12CC3CC(C)(C1)CC(N)(C3)C2.Cl [Memantine hydrochloride]	106	96	101 (inactive)	98.3 (inactive)
NC(N)=NC(CCC(=O)O)C(=O)O (stereo not drawn) [alpha-Guanidinoglutaric acid]	104	108	92.6 (inactive)	86.2 (inactive)
CC(N=C(NC#N)Nc1ccncc1)C(C)(C)C (stereo not given) [Pinacidil]	103 ± 2.5	107 ± 6.8	89.4 (inactive)	101 (inactive)
COc1ccc(C2CC(c3ccccc3)=NN2c2ccc(S(N)(=O)=O)cc2)cc1 (stereo not given)	95.8	97.9	91.3 (inactive)	114 (inactive)
CCCC(CCC)C(=O)NO [N-hydroxy-2-propylpentanamide]	100	102	98.7 (inactive)	80.8 (inactive)
Cc1[nH]c2ccccc2c1CCNC(=O)c1ccccc1F [2-fluoro-N-[2-(2-methyl-1H-indol-3-yl)ethyl]benzamide]	100	106	110 (inactive)	93.6 (inactive)
CC(=O)OCC(CCn1cnc2cnc(N)nc21)COC(C)=O [Famciclovir]	103	97.4	99.2 (inactive)	111 (inactive)
CC(C)NCC(O)c1ccc(O)c(O)c1.Cl (racemic)	104	94	97.4 (inactive)	99 (inactive)
CCC1OC(=O)C(C)C(OC2CC(C)(OC)C(O)C(C)O2)C(C)C(OC2OC(C)CC(N(C)C)C2O)C(C)(OC)CC(C)C(=O)C(C)C(O)C1(C)O (stereo not given) [Clarithromycin]	98.4	93	94.3 (inactive)	94.6 (inactive)
Cl.O=c1cc(N2CCOCC2)oc2c(-c3ccccc3)cccc12 [LY-294,002 hydrochloride]	82	90.9	82.5 (inactive)	131 (inactive)
COCc1nc2c([nH]1)c(=O)n(C)c(=O)n2CC(C)C [8-Methoxymethyl-3-isobutyl-1-methylxanthine]	104	110	92.4 (inactive)	93.2 (inactive)
CCCCCCCCCCCC1N[C@H](C(=O)O)CS1 (stereo partly drawn) [(4R)-2-undecyl-1,3-thiazolidine-4-carboxylic acid]	98.7	105	95.5 (inactive)	96.9 (inactive)
CCN(CC)CCNC(=O)c1cc(Cl)c(N)cc1OC [Metoclopramide]	102	105	97.1 (inactive)	108 (inactive)
